Data on four compounds can be found in PubChem BioAssay (NCI).

Some test systems named below: HOP-92 NSCLC; K-562 leukemia; RXF 393 renal; UACC-257 melanoma; SK-MEL-2 melanoma; SN12C renal; A498 renal; RPMI-8226 leukemia; OVCAR-3 ovarian; MDA-MB-435 melanoma; HCC-2998 colon; TK-10 renal; CAKI-1 renal.
Assay in all cases: NCI-60 one-dose screen, 48 h (100 = growth as untreated, 0 = no growth, -100 = all killed)
What all share (settings): 10 µM

The structures appear in SMILES notation. This is part of a sample that, as a whole, favours compounds with a hit. Of some 83,000 tested, about 20% had one in any assay.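 In brief: 96-well plates, 48 h treatment, single concentration, percent growth endpoint.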 Active and inactive are the calls of the source. The calls were made as follows: active = growth percent below 10; inactive = the rest.

As to `CC(C)=CCc1c2c(c(O)c3c1O[C@]14C(=C[C@@H]5C[C@H]1C(C)(C)O[C@@]4(C/C=C(/C)C(=O)O)C5=O)C3=O)C=CC(C)(C)O2`, the growth was -53.6% (active) in the assay on HOP-92 NSCLC; 2.2% (active) in the assay on K-562 leukemia; -85.5% (active) with RXF 393 renal; -77.2% (active) in the assay on UACC-257 melanoma; -75.2% (active) in the assay with SK-MEL-2 melanoma; -26.9% (active) in the assay on SN12C renal. In addition, the growth with A498 renal was -94.3% (active); in the assay on RPMI-8226 leukemia it was -8.35% (active); with OVCAR-3 ovarian it was -93.9% (active); in the assay with MDA-MB-435 melanoma, -80.1% (active); in the assay on HCC-2998 colon, -88.1% (active).
As for `COC(=O)[C@H]1[C@@H](O)[C@@]2(O)c3c(OC)cc(OC)cc3O[C@@]2(c2ccc(OC)cc2)[C@@H]1c1ccccc1`, the growth is -12.5% (active) in the assay on HOP-92 NSCLC; 2.1% (active) with K-562 leukemia; -20.3% (active) in the assay with RXF 393 renal; -45.5% (active) in the assay with SK-MEL-2 melanoma; -11.5% (active) in the assay with SN12C renal; -11.9% (active) in the assay with TK-10 renal. Further, the growth is -6.21% (active) in the assay on CAKI-1 renal; -31.4% (active) in the assay on A498 renal; -9.7% (active) in the assay with RPMI-8226 leukemia; -9.22% (active) with OVCAR-3 ovarian; -11.1% (active) with MDA-MB-435 melanoma; 0.34% (active) in the assay with HCC-2998 colon.
For `CC1=C2C(=C[C@@](C)(COC(=O)c3ccc(S(=O)(=O)F)cc3)[C@@H]2OC(=O)c2ccc(S(=O)(=O)F)cc2)C(=O)[C@](C)(O)C12CC2`, the growth was -17.1% (active) in the assay with HOP-92 NSCLC; 23.8% (inactive) in the assay with K-562 leukemia; 60% (inactive) in the assay with UACC-257 melanoma; 21% (inactive) in the assay on SN12C renal; -3.99% (active) in the assay with TK-10 renal; -2.73% (active) in the assay with CAKI-1 renal. Also, the growth with RPMI-8226 leukemia is 67% (inactive); in the assay on MDA-MB-435 melanoma it was 3.18% (active); with HCC-2998 colon, -60% (active).
For the compound `COc1cc(OC)c(S(=O)(=O)N(CCCl)CCCl)cc1C(=O)/C=C/c1ccc(Cl)cc1`, the growth in the assay on HOP-92 NSCLC was 81.7% (inactive); in the assay with K-562 leukemia, 47.1% (inactive); with RXF 393 renal it was 45.3% (inactive); in the assay on UACC-257 melanoma, 73.6% (inactive); with SK-MEL-2 melanoma, 93% (inactive); in the assay on SN12C renal it was 86% (inactive). Also, the growth in the assay on TK-10 renal is 177% (inactive); in the assay with CAKI-1 renal, 65.7% (inactive); in the assay with RPMI-8226 leukemia, 4.74% (active); with OVCAR-3 ovarian, 69.9% (inactive); in the assay with MDA-MB-435 melanoma it was 33.1% (inactive); in the assay on HCC-2998 colon, 96.8% (inactive).
